PLAP activator = activators of human placental alkaline phosphatase; P05187; AID 696; purified PLAP enzyme, luminescent substrate read-out; hits give high values; activation fold at 20 µM; 96,000 compounds, 1.2% hits; in the data active = activation fold above about 2
CYP2C9 activ = CYP2C9 (human) activation; P11712; 96,000 compounds, 1.4% hits; AID 1024; recombinant CYP2C9, luciferin-H conversion, luminescence; hits give high values; factor 1 = untreated enzyme, 0 = blocked; activation factor at 5 µM;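 active = activation factor of 2 or more for CYP2C9 at a 5 µM dose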
CYP2C19 activ = increases human CYP2C19 enzyme activity. P33261. recombinant CYP2C19, luciferin-H EGE luminescence; hits give high values; 0 = fully inhibited enzyme, 1 = untreated enzyme. activation factor at 5 µM. 96,000 tested, under 10 active. AID 1025;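 active = activation factor of at least 2 at 5 µM in the primary screen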
Target sequence (P33261 whole entry, looked up): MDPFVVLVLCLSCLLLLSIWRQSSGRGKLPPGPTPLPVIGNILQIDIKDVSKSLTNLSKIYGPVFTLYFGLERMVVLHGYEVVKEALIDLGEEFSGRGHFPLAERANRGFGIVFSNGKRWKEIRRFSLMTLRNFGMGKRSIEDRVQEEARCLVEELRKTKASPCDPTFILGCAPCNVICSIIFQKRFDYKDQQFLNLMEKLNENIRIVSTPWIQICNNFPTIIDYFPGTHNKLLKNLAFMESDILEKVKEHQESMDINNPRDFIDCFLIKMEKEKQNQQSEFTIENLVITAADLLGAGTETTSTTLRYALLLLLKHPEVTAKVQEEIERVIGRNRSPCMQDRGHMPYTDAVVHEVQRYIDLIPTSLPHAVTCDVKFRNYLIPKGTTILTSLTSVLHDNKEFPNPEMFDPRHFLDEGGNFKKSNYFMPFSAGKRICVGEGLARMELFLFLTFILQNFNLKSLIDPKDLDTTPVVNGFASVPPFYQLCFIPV
CYP2C9 inhib = blocks human cytochrome P450 2C9. P11712. 96,000 compounds, 20% hits. CYP2C9 Supersomes, luciferin-H conversion, luminescence. inhibition, % at 5 µM;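 active = blocking of liver enzyme CYP2C9 beyond about 50% at 5 µM, limit read from the data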
CYP2C19 inh = inhibitors of human CYP2C19; P33261; CYP2C19 Supersomes, luciferin-H EGE luminescence, 30 min; inhibition, % at 5 µM; 96,000 compounds, 21% hits; AID 778;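 active = CYP2C19 inhibition above a set limit at 5 µM in the primary screen, cut at about 50% in these data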
Large screens that a line does not name were inactive. This is a sample that favours compounds with a hit; in the whole collection about 31% have one here.

CCOCCCNC(=O)c1ccccc1SC	none
O=C(Nc1ccccc1-c1ccccc1)c1ccc(Br)o1	none
CCOC(=O)C1CCCN(c2c(Nc3cccc(C)c3)c(=O)c2=O)C1 (centres undefined)	CYP2C9 inhib 52
CCn1c(SCC(=O)c2ccc(F)cc2)nnc1-c1ccoc1C	none
CC(C(=O)c1ccccc1)n1cnc2ccccc2c1=O (centres undefined)	none
Cc1ccc(S(=O)(=O)Nc2nc(C)c(NC(=O)OCCCl)s2)cc1	CYP2C9 inhib 89
COc1ccc(Nc2nc(N)nc(CN3CCc4ccccc4C3)n2)cc1	CYP2C9 inhib 55.7
C=CCC1CCCCC12NC(=O)NC2=O (centres undefined)	none
CCn1nc(C(=O)Nc2ccccc2C)c(Cl)c1Cl	CYP2C9 inhib 55
CN(C)c1ccnc(-n2cccc2/C=N/OCc2ccccc2)c1C#N	CYP2C19 inh 96
CC(C)(C)NS(=O)(=O)c1ccc2nc(NC(=O)Cc3cccs3)sc2c1	CYP2C9 inhib 87.6, CYP2C19 inh 50.3
O=C(c1ccccc1)N1CCN(c2ccc(Cl)cc2)CC1	CYP2C9 inhib 68.1, CYP2C19 inh 98.0
Cc1ccc(SCC(=O)NCc2cccnc2)cc1	none
COc1ccc(CNC(=O)C2CCCN2S(=O)(=O)c2ccccc2)cc1 (centres undefined)	CYP2C19 inh 77
CCN1C(=O)/C(=C2\C=Cc3ccccc3N2CC)SC1=S	CYP2C19 inh 55
CCCCCCC(=O)N1CCC(c2nc3c(nnn3Cc3ccccc3Cl)c(=O)[nH]2)CC1	CYP2C9 inhib 93
CCOC(=O)c1ccc(S(=O)(=O)N2CCN(CC(=O)NC(=O)NC3CCCCC3)CC2)cc1	CYP2C9 inhib 60.0
Cn1c(C(=O)OC(C(=O)NC2CCCCC2)c2cccnc2)cc2sccc21 (centres undefined)	CYP2C9 inhib 74, CYP2C19 inh 96
CCOC(=O)Cn1c(=O)c2c(nc(N3CCCCC3)n2C)n(C)c1=O	CYP2C9 inhib 55
O=C(COC(=O)c1ccncc1)Nc1cccc(Cl)c1	CYP2C9 inhib 87.4, CYP2C19 inh 77.5
COc1ccc(-c2noc(CCC(=O)Nc3cc(OC)ccc3OC)n2)cc1	CYP2C9 inhib 82, CYP2C19 inh 98
O=C(c1ccc(CS(=O)(=O)c2cccc(C(F)(F)F)c2)o1)N1CCN(c2ccccn2)CC1	CYP2C9 inhib 60.3, CYP2C19 inh 53.5
Cc1ccc(N(CC(=O)NCc2ccc3c(c2)OCO3)S(C)(=O)=O)cc1	CYP2C19 inh 55
CCN1CCCC1CN(Cc1cc2ccc(C)c(C)c2[nH]c1=O)C(=O)Nc1ccccc1OC (centres undefined)	none
Cc1cc(C(=O)N2CCN(C(c3ccccc3)c3ccccc3)CC2)no1	none
Cc1occc1-c1nnc(SCC(N)=O)n1Cc1ccccc1	none
CCOC(=O)Cn1c(=O)oc2cc(S(=O)(=O)NCCc3ccc(OCC)c(OCC)c3)ccc21	CYP2C9 inhib 56.5
O=C(c1ccc(F)cc1)N1CCN(c2ccc([N+](=O)[O-])c(N3CCCCC3)c2)CC1	CYP2C9 inhib 62
Cc1ccc(S(=O)(=O)Cc2ccc(C(=O)N3CCCCCC3)o2)cc1	none
O=C(Nc1nnc(C2CC2)s1)C1Cc2ccccc2CN1S(=O)(=O)c1ccccc1F (centres undefined)	CYP2C19 inh 55
COc1ccc(C(=O)C2CN(c3ccccc3)CC2c2ccc(Cl)cc2)cc1 (centres undefined)	CYP2C9 inhib 63.1
Nc1c(-c2ccccc2)cnn1C1CCS(=O)(=O)C1 (centres undefined)	none
COC(=O)CNc1nc(OC)nc(N(C)C)n1	none
O=C(NCCCN1CCOCC1)C1CCC(=O)N1CCc1ccccc1 (centres undefined)	none
Cc1ccc(CN(c2ccc(C(=O)Nc3ccc4c(c3)OCO4)cc2)S(C)(=O)=O)cc1	none
COc1cc(/C=N/Nc2nc3ccccc3o2)cc(OC)c1O	PLAP activator 2.3
Cc1cc(NC(=O)Nc2cccc3ccccc23)no1	none
CCOC(=O)C1=C(C)OC(N)=C(C#N)C1c1ccsc1 (centres undefined)	CYP2C19 inh 63
C=C(C)C(=O)OCCCCCCOc1ccc(C(=O)O)cc1	none
CCOC(=O)C1=C(CC)OC(N)=C(C#N)C1c1cccs1 (centres undefined)	CYP2C19 inh 53
Cc1ccc(-n2c(SCC3CCCCO3)nnc2-c2ccco2)cc1 (centres undefined)	CYP2C9 inhib 58
CCOc1cccc2c1OC1(C)CC2NC(=O)N1c1cccc(F)c1 (centres undefined)	none
O=C(COC(=O)c1ccc2c(c1)OCO2)NC1CCS(=O)(=O)C1 (centres undefined)	none
CCCCn1nc2cc(C(=O)NCC34CC5CC(CC(C5)C3)C4)ccc2c1OC	none
CCOc1cc(C)c(-c2onc(C(F)(F)F)c2-c2csc(C)n2)c(O)c1	CYP2C19 inh 76
O=C(Cc1cn2ccsc2n1)Nc1ccccc1Oc1ccccc1	CYP2C9 inhib 69.9, CYP2C19 inh 80.0
Cc1ccc(C(=O)CC2(O)C(=O)N(CN3CCOCC3)c3ccccc32)cc1 (centres undefined)	CYP2C19 inh 54
O=C1CN(C(=O)c2ccc(Br)o2)C(c2ccc(F)cc2)c2cc(Cl)ccc2N1 (centres undefined)	CYP2C9 inhib 73
COn1c(SCc2ccc(C)cc2C)nc2ccccc2c1=O	CYP2C9 inhib 93, CYP2C19 inh 73
O=C(NC1CCSC1=O)c1ccc(Cl)cc1 (centres undefined)	none
C1CCC(n2nnnc2CN2CCCC2)CC1	none
Cc1ccc(C)c(N2CCN(CCCNC(=O)Cn3cc4c(n3)CCC(C)C4)CC2)c1 (centres undefined)	none
COc1ccc(C2C(C#N)=C(N)Oc3cc4c(cc32)OCO4)cc1 (centres undefined)	CYP2C9 inhib 87, CYP2C19 inh 87
CN(C)S(=O)(=O)c1cccc(C(=O)Nc2cc(Cl)ccc2O)c1	CYP2C9 inhib 66.8
CCOC(=O)c1ccc(NC(=O)C2CCCN(S(=O)(=O)c3ccc(F)cc3)C2)cc1 (centres undefined)	none
CC(O)(CS(=O)(=O)Cc1ccccc1)C(=O)Nc1ccc(C(F)(F)F)cc1 (centres undefined)	none
CSc1nc(-c2ccccc2)nn1C(=O)c1ccc(C)cc1	none
Cc1cccc(N2CC(C(=O)Nc3ccc4c(c3)OCO4)CC2=O)c1C (centres undefined)	none
Cc1cc(C)n(-c2nc3c(c(=O)[nH]c(=O)n3C)n2CC(O)COc2ccccc2)n1 (centres undefined)	none
CC1Cc2ccccc2N1S(=O)(=O)c1cccc(C(=O)c2nccn2C)c1 (centres undefined)	none
CC(C)OCP(=O)(c1ccccc1)c1ccccc1	none
O=C(Oc1ccc(-c2cnc3ccccc3n2)cc1)c1ccco1	none
Oc1c(Br)cc(C2N=C(c3ccccc3)NO2)cc1Br (centres undefined)	none
CC(OC(=O)CN(C)S(=O)(=O)c1ccc(Cl)cc1)C(=O)Nc1ccc(N2CCOCC2)cc1 (centres undefined)	none
CCOC(=O)CSc1n[nH]c(NC(=O)c2cccc(C)c2)n1	none
